Active and inactive are the calls of the source.
Legend:
[1] = E. coli DRC41 culture turbidity changes, primary screen, E. coli filamentation inducer project, strain DRC41, OD650, 48 h (AID 1152);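 further: E. coli MC1000 strain DRC41 lacking acrAB efflux pump and sulA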; conditions: E. coli DRC41 (acrAB sulA); higher = more signal, called active from +8 up or from −8 down unless noted
[2] = small-molecule binders of probe aLefty1, primary screen, biochemical, small-molecule microarray, 635/667 nm fluorescence (AID 1153); conditions: higher = more signal; small-molecule microarray, probe aLefty1, fluorescence unless noted;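 further: score merges spot fluorescence with signal-to-noise ratio from the scanned slide images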
[3] = PSAC antagonists in infected red cells, primary screen, cell-based, P. falciparum Indochina, OD700, 1 h (AID 1154); conditions: P. falciparum Indochina infected RBC osmotic lysis; higher = more signal, called active from +8 up or from −8 down unless noted
[4] = PSAC antagonists in infected red cells, primary screen, cell-based, P. falciparum Indochina, OD700, 2 h (AID 1155);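 further: lysis reports solute entry through the parasite surface anion channel PSAC; channel blockers reduce lysis of infected cells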; conditions: P. falciparum Indochina infected erythrocytes, osmotic lysis OD700; higher = more signal, called active from +8 up or from −8 down unless noted
[5] = osmotic lysis modulators in infected erythrocytes, primary screen, PSAC antagonist project, cell-based, P. falciparum Indochina, OD700, 3 h (AID 1156); conditions: higher = more signal, called active from +8 up or from −8 down unless noted
[6] = PSAC antagonists in infected red cells, primary screen, cell-based, P. falciparum Indochina, OD700, 18 h (AID 1157); conditions: P. falciparum Indochina infected erythrocytes, osmotic lysis OD700, 18 h; higher = more signal, called active from +8 up or from −8 down unless noted
[7] = modulators of S6 phosphorylation in cells, primary screen, cell-based, A549, cytoblot, luminescence, serum-stimulated (AID 1158); conditions: A549 phospho-S6 cytoblot, 5 h, higher = more signal;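 further: serum-stimulated A549 lung adenocarcinoma cells; signal is phosphorylated S6 detected by cytoblot immunostaining with HRP secondary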
[8] = biological target: NADPH oxidase 2 (Homo sapiens) (UniProt P04839); assay: NOX2-dependent H2O2 signal modulators, primary screen, NOX inhibitor project, cell-based, HEK293-NOX2, PMA-stimulated, Amplex Red fluorescence (AID 1159); conditions: 45 min; higher = more signal, called active from +8 up or from −8 down unless noted; further: test concentration not given here
[9] = biological target: NADPH oxidase 4 (Homo sapiens) (UniProt Q9NPH5); assay: NOX4-dependent H2O2 signal modulators, primary screen, NOX inhibitor project, cell-based, HEK293-NOX4, tetracycline-induced, Amplex Red fluorescence (AID 1160); conditions: 45 min; higher = more signal, called active from +8 up or from −8 down unless noted
[10] = biological target: NADPH oxidase 5 (Homo sapiens) (UniProt Q96PH1); assay: NOX5-dependent H2O2 signal modulators, primary screen, NOX inhibitor project, cell-based, HEK293-NOX5, Amplex Red fluorescence (AID 1161); conditions: HEK293-NOX5, ionomycin, 45 min, higher = more signal
NADPH oxidase 5 (Homo sapiens), sequence (Q96PH1 whole entry, looked up): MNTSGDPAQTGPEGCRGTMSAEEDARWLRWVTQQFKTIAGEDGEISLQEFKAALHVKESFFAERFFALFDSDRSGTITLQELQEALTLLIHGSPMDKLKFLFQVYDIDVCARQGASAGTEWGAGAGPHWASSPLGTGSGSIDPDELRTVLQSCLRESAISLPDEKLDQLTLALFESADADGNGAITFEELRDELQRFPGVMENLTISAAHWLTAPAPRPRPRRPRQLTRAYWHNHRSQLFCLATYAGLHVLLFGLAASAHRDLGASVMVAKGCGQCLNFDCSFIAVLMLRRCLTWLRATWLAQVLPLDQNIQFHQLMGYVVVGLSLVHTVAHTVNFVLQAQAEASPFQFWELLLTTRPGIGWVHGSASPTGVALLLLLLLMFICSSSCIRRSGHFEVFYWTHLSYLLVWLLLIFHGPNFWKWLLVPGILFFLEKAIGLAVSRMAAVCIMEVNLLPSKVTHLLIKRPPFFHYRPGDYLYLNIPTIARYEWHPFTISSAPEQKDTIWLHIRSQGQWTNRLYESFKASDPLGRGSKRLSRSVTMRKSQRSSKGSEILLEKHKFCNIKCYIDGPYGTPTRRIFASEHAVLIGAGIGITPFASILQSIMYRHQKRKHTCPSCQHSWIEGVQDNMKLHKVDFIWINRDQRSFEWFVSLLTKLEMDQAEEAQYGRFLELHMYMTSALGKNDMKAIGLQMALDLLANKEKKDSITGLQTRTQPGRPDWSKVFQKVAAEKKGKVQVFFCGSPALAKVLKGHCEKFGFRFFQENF

NADPH oxidase 4 (Homo sapiens), sequence (Q9NPH5 whole entry, looked up): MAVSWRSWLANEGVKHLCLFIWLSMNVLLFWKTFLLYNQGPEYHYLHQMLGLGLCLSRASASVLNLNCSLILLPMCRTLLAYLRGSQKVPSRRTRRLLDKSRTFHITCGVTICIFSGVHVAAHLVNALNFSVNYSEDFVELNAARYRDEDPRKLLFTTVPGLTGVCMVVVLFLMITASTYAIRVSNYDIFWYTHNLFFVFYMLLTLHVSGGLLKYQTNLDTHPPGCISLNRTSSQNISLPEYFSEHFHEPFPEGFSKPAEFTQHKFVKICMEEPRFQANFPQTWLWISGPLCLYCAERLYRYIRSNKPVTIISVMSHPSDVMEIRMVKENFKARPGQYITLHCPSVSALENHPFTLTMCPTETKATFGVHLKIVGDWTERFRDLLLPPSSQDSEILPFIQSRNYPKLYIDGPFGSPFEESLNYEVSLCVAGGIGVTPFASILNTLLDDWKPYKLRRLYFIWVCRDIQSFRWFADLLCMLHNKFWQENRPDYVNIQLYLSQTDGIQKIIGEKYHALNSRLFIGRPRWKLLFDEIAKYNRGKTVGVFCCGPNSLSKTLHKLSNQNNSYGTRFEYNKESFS
NADPH oxidase 2 (Homo sapiens), sequence (P04839 whole entry, looked up): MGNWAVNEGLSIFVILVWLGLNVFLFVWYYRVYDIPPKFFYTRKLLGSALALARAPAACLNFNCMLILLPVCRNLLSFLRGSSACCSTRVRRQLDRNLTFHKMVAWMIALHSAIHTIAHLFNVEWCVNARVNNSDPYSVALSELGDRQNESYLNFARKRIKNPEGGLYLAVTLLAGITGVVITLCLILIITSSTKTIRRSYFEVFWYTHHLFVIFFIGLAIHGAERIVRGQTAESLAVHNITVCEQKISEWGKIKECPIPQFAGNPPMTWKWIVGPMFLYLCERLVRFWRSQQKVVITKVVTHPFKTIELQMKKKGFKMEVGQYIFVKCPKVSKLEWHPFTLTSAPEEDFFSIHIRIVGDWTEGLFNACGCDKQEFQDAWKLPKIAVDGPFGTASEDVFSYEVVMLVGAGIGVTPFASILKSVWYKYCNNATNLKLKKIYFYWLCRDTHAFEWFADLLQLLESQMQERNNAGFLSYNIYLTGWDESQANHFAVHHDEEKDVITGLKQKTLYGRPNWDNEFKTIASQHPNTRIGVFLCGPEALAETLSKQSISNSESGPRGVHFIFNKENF

Row | Structure (SMILES) | z-score [1] | composite z-score [2] | z-score [3] | z-score [4] | z-score [5] | z-score [6] | z-score [7] | z-score [8] | z-score [9] | z-score [10]
1 | COC(=O)[C@@]1(Cc2ccccc2)[C@H]2c3cc(C(=O)N(C)C)[nH]c3C[C@H]2CN1C(=O)c1ccccc1 | -1.41 (inactive) | 0.802 | 1.11 (inactive) | 0.322 (inactive) | 0.337 (inactive) | 0.766 (inactive) | -0.519 | 0.434 (inactive) | 0.0256 (inactive) | -3.03
2 | C[C@H]1O[C@H]2C3=C(C(=O)[C@@H]4O[C@@H]4[C@@H]3O)[C@@H]1[C@@H]1[C@@H](C)OC=C3[C@@H](O)[C@H]4O[C@H]4C(=O)[C@]312 | -0.209 (inactive) | -0.321 | -0.49 (inactive) | -0.569 (inactive) | 0.276 (inactive) | -0.987 (inactive) | 1.5 | -0.203 (inactive) | -0.0614 (inactive) | 0.441
3 | CCOC(=O)[C@H]1CC=C2C(=O)Oc3ccc(Br)cc3[C@@H]21 | -0.704 (inactive) | 0.035 | 1.79 (inactive) | 1.03 (inactive) | -0.0107 (inactive) | 0.756 (inactive) | -0.747 | -0.0356 (inactive) | -1.75 (inactive) | -0.445
4 | CCCC=C(CCC)[C@@H](NP(=O)(c1ccccc1)c1ccccc1)c1ccccc1 | -1.19 (inactive) | 0.547 | 4.03 (inactive) | 0.584 (inactive) | 0.689 (inactive) | 0.249 (inactive) | 1.02 | -1.7 (inactive) | -0.617 (inactive) | 0.842
5 | COC(=O)NCC=Cc1nc(CCC=CC(=O)O[C@H]2CC3CC(=O)O[C@@H](C=CCC(C)C)C[C@@H]4CC[C@H](C)[C@@H](C[C@@H](OC)C[C@H](C2)O3)O4)co1 | -0.0987 (inactive) | -0.213 | 0.465 (inactive) | 0.0987 (inactive) | -0.0546 (inactive) | -0.195 (inactive) | -0.975 | 0.902 (inactive) | 0.594 (inactive) | -0.00689
6 | CCOC(=O)[C@H]1CC=C2C(=O)Oc3ccccc3[C@@H]21 | -0.59 (inactive) | -0.106 | 1.27 (inactive) | 0.804 (inactive) | 0.458 (inactive) | 0.708 (inactive) | -0.395 | 0.00603 (inactive) | -0.285 (inactive) | -0.275
7 | OCc1ccc(C2=CC(C3CC3)N(Cc3sc4ccccc4c3Cl)CC2)cc1 (stereo not given) | -2 (inactive) | 0.0253 | 13.6 (active) | 2.7 (inactive) | 0.258 (inactive) | 1.51 (inactive) | -0.627 | 0.703 (inactive) | -1.07 (inactive) | -1.55
8 | COC(=O)C1(C)C=C2C(=C(C)C(=O)C2C)CN1 (stereo not given) | -1.84 (inactive) | 0.257 | 0.539 (inactive) | 0.405 (inactive) | 1.16 (inactive) | 0.643 (inactive) | -0.232 | -0.172 (inactive) | -2.31 (inactive) | -3.35
9 | COc1cc2c(cc1O)C=[N+](C)CC2 | 1.13 (inactive) | -0.147 | 2.39 (inactive) | -0.687 (inactive) | 0.0284 (inactive) | -0.752 (inactive) | 2.42 | -3.74 (inactive) | -2.03 (inactive) | -2.13
10 | CCc1cc2c(nc1CC)CCN(CCC(C)=NOC)C2 | -1.88 (inactive) | 0.393 | 1.69 (inactive) | 1.29 (inactive) | 0.194 (inactive) | 0.612 (inactive) | 0.481 | -0.0413 (inactive) | -1.48 (inactive) | 1.13
11 | CCCc1cc2c(n1Cc1cccc(Cl)c1)C(C)C1CN(C(=O)c3ccccc3)C(C)(C(=O)OC)C21 (stereo not given) | -1.69 (inactive) | 0.235 | 2.02 (inactive) | 0.676 (inactive) | 1.22 (inactive) | 0.153 (inactive) | -0.46 | -1.21 (inactive) | -2.3 (inactive) | -2.42
12 | CCCc1cc2c(n1Cc1ccco1)C(C)C1CN(C(=O)c3ccccc3)C(C)(C(=O)OC)C21 (stereo not given) | -2.11 (inactive) | 0.439 | 5.21 (inactive) | 0.63 (inactive) | 0.952 (inactive) | 0.495 (inactive) | -0.11 | -1.61 (inactive) | -6.73 (inactive) | -3.84
13 | CN1CCC(c2ccc(CO)cc2)=CC1C1CC1 (stereo not given) | -0.492 (inactive) | 0.103 | 0.899 (inactive) | 0.0137 (inactive) | -0.38 (inactive) | 0.0864 (inactive) | -1.04 | -0.477 (inactive) | -0.169 (inactive) | -0.0858
14 | COC(=O)[C@H]1C(=O)c2ccccc2O[C@@](C(=O)OC)(c2ccccc2)[C@@H]1c1ccccc1 | 0.0473 (inactive) | -0.199 | 0.251 (inactive) | -0.528 (inactive) | -0.591 (inactive) | -0.56 (inactive) | -0.651 | 1.19 (inactive) | 0.752 (inactive) | 0.627
15 | C=C(CC1(C(C)NP(=O)(c2ccccc2)c2ccccc2)CC1)c1ccccc1 (stereo not given) | -1.67 (inactive) | 0.603 | 2.42 (inactive) | 0.809 (inactive) | 0.512 (inactive) | 1.03 (inactive) | 0.984 | -0.412 (inactive) | -3.69 (inactive) | -3.82
16 | CCCc1cc2c(n1Cc1ccc(C)cc1)C(C)C1CN(C(=O)c3ccccc3)C(C)(C(=O)OC)C21 (stereo not given) | -0.692 (inactive) | 1.33 | 1.5 (inactive) | -0.732 (inactive) | 0.454 (inactive) | -1.81 (inactive) | 1.39 | -0.714 (inactive) | -0.757 (inactive) | -3.63

From PubChem BioAssay
